# Only a selection was taken, and hits are over-represented in it overall.
# RBX1-CUL1 inh: inhibitors of human ROC1-CUL1 ubiquitin ligase activity. AID 1347404. 140,000 compounds, 0.6% hits. inhibition, % at 10 µM. in vitro K48 di-Ub FRET, acceptor:donor ratio, 45 min; in the data active = inhibition above about 25%
# Target sequence (P62877 whole entry, looked up): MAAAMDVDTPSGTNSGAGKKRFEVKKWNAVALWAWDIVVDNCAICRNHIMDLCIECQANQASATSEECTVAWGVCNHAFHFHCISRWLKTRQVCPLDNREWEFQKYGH
# Target sequence (Q13616 whole entry, looked up): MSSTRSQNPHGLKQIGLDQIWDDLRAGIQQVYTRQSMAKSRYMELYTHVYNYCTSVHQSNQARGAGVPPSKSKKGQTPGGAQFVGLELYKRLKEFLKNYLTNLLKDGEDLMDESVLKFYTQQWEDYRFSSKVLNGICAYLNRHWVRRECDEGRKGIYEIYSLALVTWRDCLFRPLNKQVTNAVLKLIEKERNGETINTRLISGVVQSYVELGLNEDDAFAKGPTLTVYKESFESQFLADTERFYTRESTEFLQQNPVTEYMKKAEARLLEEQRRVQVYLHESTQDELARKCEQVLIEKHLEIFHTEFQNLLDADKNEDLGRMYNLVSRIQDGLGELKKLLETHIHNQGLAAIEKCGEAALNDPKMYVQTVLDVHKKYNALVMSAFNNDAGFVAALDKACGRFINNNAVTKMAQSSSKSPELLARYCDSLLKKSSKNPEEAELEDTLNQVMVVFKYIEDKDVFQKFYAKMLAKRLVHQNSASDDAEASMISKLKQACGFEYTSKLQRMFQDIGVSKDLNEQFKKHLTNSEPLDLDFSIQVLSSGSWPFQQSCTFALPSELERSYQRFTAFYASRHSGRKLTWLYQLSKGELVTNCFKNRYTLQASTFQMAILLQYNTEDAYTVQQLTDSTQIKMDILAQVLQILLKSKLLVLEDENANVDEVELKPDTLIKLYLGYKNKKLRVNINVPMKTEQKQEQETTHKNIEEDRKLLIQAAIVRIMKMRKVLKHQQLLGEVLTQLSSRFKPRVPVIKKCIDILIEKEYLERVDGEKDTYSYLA
# The depositor's hits bear a star.
SMILES,RBX1-CUL1 inh
COC(=O)c1c(NC(=O)CN2CCCC2)sc(C)c1C,4.3
Cc1ccccc1S(=O)(=O)Nc1cccc(C(C)O)c1 (stereo not given),-0.5
Clc1ccc2nc(-n3ncc4c3CCCC4)sc2c1,-3.2
CCN(CC)c1ccc(/C=C2\N=C(c3ccccc3)OC2=O)cc1,31.7*
COc1ccccc1/C=C/C(=O)C1C=C(Br)C=C(Br)C(=O)C1=O (stereo not given),27.6*
O=C(CCN1C(=O)c2cccc3cccc(c23)C1=O)Nc1ccc(Br)cc1,-0.7
CCOC(=O)c1c(-c2ccco2)csc1NC(=O)CSc1cc(C)c2ccccc2n1,91.0*
CCOC(=O)NC(=O)C(C=Nc1ccccc1OC)C(=O)NC(=O)OCC,3.0
Cc1ccccc1N=Cc1cc2c(cc1[N+](=O)[O-])OCO2,-0.8
C=CCOc1ccc(/C=C2\SC(=Nc3ccccc3)NC2=O)cc1OCC,-3.2
Cc1cccc(C)c1NC(=O)c1ccc(-c2ccc(Br)cc2)o1,2.9
COc1cc(/C=C2\C(=O)NN(c3ccccc3)C2=O)cc(Br)c1OCc1ccc(C)cc1,8.1
Cc1ccccc1COc1ccc(Br)cc1/C=C1\C(=O)NN(c2ccccc2)C1=O,49.5*
CC(=O)Nc1ccc(-c2c[n+]3c4ccccc4ccc3n2C)cc1,-6.3
COc1cc(/C=C2/C(=O)NN(c3ccccc3)C2=O)ccc1OCC(=O)Nc1cccc(C)c1,-1.8
O=[N+]([O-])c1ccc(N/N=C/c2cc([N+](=O)[O-])ccc2Cl)cc1,-7.3
CC1=C(C#N)C(=O)N(CC(C)O)C(=O)/C1=C/c1ccc(-c2ccc(Br)cc2)o1 (stereo not given),47.0*
COc1ccc(-c2nnc(SCC(=O)N/N=C(\C)c3ccc(O)cc3)n2-c2ccc(OC)cc2)cc1,-6.2
COc1cc2oc3c(c2cc1O)CCCC3,8.6
Cc1nc(Sc2c[nH]c3ccccc23)c2c3c(sc2n1)CCCC3,-1.8
COc1cc(-c2cc(-c3ccccc3)nc(SCC(=O)c3ccc(C)cc3)c2C#N)cc(OC)c1OC,-5.3
Cc1ccc(C(=O)O)cc1-c1ccc(/C=C2\SC(=O)N(Cc3ccccc3)C2=O)o1,14.0
COC(=O)C1=Nc2nc3cc(F)c(F)cc3nc2C(=N)C1C(=O)OC (stereo not given),2.3
O=C1N=c2ccccc2=C1c1sc(Nc2ccc(Br)cc2)nc1O,4.0
O=C1NN(c2ccccc2)C(=O)/C1=C/c1ccc(OCc2ccc(Cl)c(Cl)c2)cc1,-12.7
SMILES,RBX1-CUL1 inh
O=C1/C(=C\c2cccc(F)c2)SC(=S)N1c1cccc(C(F)(F)F)c1,-0.9
CC1=NN(C(=O)c2cc3n(n2)C(C(F)(F)F)CC(c2ccc(C)c(C)c2)N3)C(O)(C(F)(F)F)C1 (stereo not given),-6.6
O=C1c2ccccc2C(=O)C(Cl)(Cl)C1(Cl)Cl,-7.9
Cn1cc(CN2C[C@H]3OC(=O)N(CCc4ccc(F)cc4)[C@H]3C2)cn1,1.4
Cc1ccc(N2CCN(S(=O)(=O)c3ccc(F)cc3)CC2C)cc1 (stereo not given),5.0
O=C1NC(=O)N(c2ccc(Cl)cc2)C(=O)/C1=C\c1c2ccccc2cc2ccccc12,5.5
CCN(CC)c1ccc(C=C2C(=O)N(c3ccccc3)C(=O)N(c3ccccc3)C2=O)cc1,-34.9
C=CCn1c(SCc2nc(N)nc(N3CCCCC3)n2)nnc1-c1cccs1,-3.7
O=C(CN1CCN(c2ccccc2F)CC1)Nc1ccc(F)c(F)c1,4.0
CC(=O)N1CCc2cc(S(=O)(=O)NC(CC(C)C)C(=O)NCCc3cccc(C)c3)ccc21 (stereo not given),44.5*
c1ccc(Nc2nc(Nc3ccccc3)nc(-n3cccn3)n2)cc1,4.8
COc1cccc2c1N=C1OC(C)(C)CC1C2=O (stereo not given),0.7
COc1cccc2c1Oc1nc(-c3ccccc3)nc(SCC(=O)Nc3ccccc3)c1C2,-6.3
CCc1ccc(/C=C2\C(=O)NC(=S)N(C)C2=O)cc1,-2.4
Cn1cnnc1CCNc1nccc(-c2cnn(-c3ccccc3Cl)c2)n1,10.0
C1=C(c2ccccc2)N2C(=NN=C(c3ccccc3)C2c2ccccc2)S1 (stereo not given),40.9*
CC(=O)Oc1cccc(/C=C2/C(=O)NN(c3cccc(Cl)c3)C2=O)c1,25.6*
O=c1ccccc2c(/C=C/c3ccc(Cl)cc3Cl)nn(-c3ccccc3)c12,26.5*
CCOc1cc(/C=C2\C(=O)N(c3cccc(C(=O)O)c3)N=C2C(F)(F)F)ccc1OCC(=O)Nc1ccccc1OC,15.3
O=C(/C=C/c1ccco1)Nc1scc(-c2cccs2)c1C(=O)O,28.5*
O=C(NCc1nc(-c2ccncc2)n[nH]1)c1ccc(C2CCCN2)s1 (stereo not given),3.7
COC(=O)C1CCN(C(=O)c2cc(COc3ccc(F)cc3F)[nH]n2)CC1,5.3
Cc1cccc(N=C2NC(=O)/C(=C\c3ccc(OCc4ccccc4)cc3)S2)c1,-0.7
C=CCN1C(=O)C(CC(N)=O)NC1=S (stereo not given),1.2
C=CCN1C(=O)/C(=C/c2ccc(-c3cccc(C(F)(F)F)c3)o2)C(=O)NC1=S,102.6*
SMILES,RBX1-CUL1 inh
CCOc1cc(/C=C2\C(=O)NN(c3ccccc3)C2=O)ccc1OCc1ccccc1C,10.4
Cn1c(=Nc2ccccc2)ssc1=Nc1ccccc1,9.8
CCCn1c(C)c(CC(=O)N(C)C2CCOCC2)c2c1CC(C)(C)CC2=O,-10.1
CCN(CC)c1ccc(CC2=NC(=S)N(c3ccc(Br)cc3)C2=O)cc1,7.7
O=C(CSc1n[nH]c(-c2ccccc2)n1)c1ccc(O)c(O)c1,27.0*
c1ccc(CSc2nnc3c4ccccc4n(Cc4ccccc4)c3n2)cc1,1.2
CC(=O)Nc1ccc(Oc2ccc(C#N)c(C#N)c2)cc1,1.1
CC(NC(=O)Nc1ccccc1Cl)(C(F)(F)F)C(F)(F)F,0.3
O=C(c1ccc2c(c1)OCCO2)N1CCc2ccccc21,2.9
O=C1SC(SCc2ccccc2Cl)=N/C1=C\c1ccc(C(=O)O)cc1,54.2*
COc1cccc(-c2ccc3c(N)c(C(=O)Nc4cc(OC)ccc4Cl)sc3n2)c1,-5.7
COC(=O)NNc1ccnc2cc(Cl)ccc12,0.8
O=C1NC(=S)N(c2ccccc2)C(=O)/C1=C/c1cccn1-c1ccc(Br)cc1,5.3
COC(=O)c1cccc(-c2ccc(/C=C3/C(=O)NN(c4ccc(Br)cc4)C3=O)o2)c1,-3.6
COc1ccccc1-c1nn2c(-c3cccc(F)c3)nnc2s1,0.4
CC(=O)c1nnn(-c2ccc(Br)cc2)c1C,-0.1
CC(C)NC(=O)Oc1ccc(Cl)cc1Cl,-9.7
O=C(O)c1ccccc1Sc1cccc(Cl)c1Cl,-1.3
O=C(CC1(c2ccccc2Cl)CC(=O)N(C2CCCC2)C1=O)N1CC[C@@H]2CCCC[C@H]2C1 (stereo not given in full),-1.0
CCN=C1CC=C(Br)C=C(C(=O)/C=C/c2ccc(N(C)C)cc2)C1=O,5.6
COc1cc(NC(=O)/C=C\c2ccc(C)o2)c(OC)cc1Cl,4.3
COc1cccc(/C=C/c2ccnc(NS(=O)(=O)c3ccc(N)cc3)n2)c1,13.2

# Bioassay records as filed in PubChem.
